Experimental data: the supplement of paper PMC12669797
Structures can show the parent of a compound that is named as a salt. ± gives the standard deviation of the averaged measurements.

Assays:
ES2 = experiment: cell viability relative to DMSO control (MTS) (fraction of DMSO control); higher = more viable cells / less growth inhibition; conditions: 10 µM; 48 h
Method in brief: (§1)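 A 367-compound […] library was tested at a final concentration of 10 µM on TOV-21G and ES2 clear cell carcinoma cells (5000 cells per well, 96-well plates, pre-grown 24 h), with control wells receiving vehicle only. Following 48 h of exposure, CellTiter 96 AQueous One Solution was used as the manufacturer directs. This MTS assay gives cell viability as a fraction of the vehicle control.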

TOV-21G = experiment: as above; conditions: 10 µM; 48 h
Method in brief: as §1

## NNCCc1ccccc1 [Phenelzine]
ES2
  cell viability: 1.13
TOV-21G
  cell viability: 1.25

## CC(C)CC(=O)N[C@H](C(=O)N[C@H](C(=O)N[C@@H](CC(C)C)[C@@H](O)CC(=O)N[C@@H](C)C(=O)N[C@@H](CC(C)C)[C@@H](O)CC(=O)O)C(C)C)C(C)C [Pepstatin A]
ES2
  cell viability: 0.807
TOV-21G
  cell viability: 1.18

## NS(=O)(=O)c1ccc(Nc2nc(OCC3CCCCC3)c3[nH]cnc3n2)cc1
ES2
  cell viability: 0.699
TOV-21G
  cell viability: 0.784

## Cc1ccc(-c2cn3c4c(sc3n2)CCCC4)cc1 [Pifithrin-a (cyclic)]
ES2
  cell viability: 1.03
TOV-21G
  cell viability: 1.11

## C[C@H](NC(=O)/C(C#N)=C/c1cccc(Br)n1)c1ccccc1
ES2
  cell viability: 0.347
TOV-21G
  cell viability: 0.392

## C=CCNC1=C2C[C@@H](C)C[C@H](OC)[C@H](O)[C@@H](C)/C=C(\C)[C@H](OC(N)=O)[C@@H](OC)/C=C\C=C(/C)C(=O)NC(=CC1=O)C2=O
ES2
  cell viability: 0.541
TOV-21G
  cell viability: 0.575

## N#C/C(=C\c1ccc(O)c(O)c1)C(=O)NCc1ccccc1
ES2
  cell viability: 0.891 ± 0.39
TOV-21G
  cell viability: 1 ± 0.013

## CC(C)c1ccc2c(c1)c(SC(C)(C)C)c(CC(C)(C)C(=O)O)n2Cc1ccc(Cl)cc1
ES2
  cell viability: 1.06
TOV-21G
  cell viability: 0.959

## C=CC[C@@H]1/C=C(\C)C[C@H](C)C[C@H](OC)[C@H]2O[C@@](O)(C(=O)C(=O)N3CCCC[C@H]3C(=O)O[C@H](/C(C)=C/[C@@H]3CC[C@@H](O)[C@H](OC)C3)[C@H](C)[C@@H](O)CC1=O)[C@H](C)C[C@@H]2OC
ES2
  cell viability: 0.941
TOV-21G
  cell viability: 0.964

## COc1cc2nc(N3CCCN(C)CC3)nc(NC3CCN(Cc4ccccc4)CC3)c2cc1OC
ES2
  cell viability: 0.42
TOV-21G
  cell viability: 0.454

## COC(=O)C1=C(C)NC(C)=C(C(=O)OC)C1c1ccccc1[N+](=O)[O-] [Nifedipine]
ES2
  cell viability: 0.911
TOV-21G
  cell viability: 0.741

## CCN1/C(=C/C(C)=O)Sc2ccc(OC)cc21
ES2
  cell viability: 0.857
TOV-21G
  cell viability: 1.01

## C[C@@H]1C[C@H]2O[C@@H]2/C=C\C=C\C(=O)Cc2c(Cl)c(O)cc(O)c2C(=O)O1 [Radicicol]
ES2
  cell viability: 0.533
TOV-21G
  cell viability: 0.37

## COC(=O)c1ccc(NCc2cc(O)ccc2O)cc1
ES2
  cell viability: 1.414 ± 0.0028
TOV-21G
  cell viability: 1.06 ± 0.026

## Cc1ccc2nc(NCCN)c3ncc(C)n3c2c1
ES2
  cell viability: 0.489
TOV-21G
  cell viability: 0.375

## COc1ccc([C@@H]2Sc3ccccc3N(CCN(C)C)C(=O)[C@@H]2OC(C)=O)cc1 [Diltiazem]
ES2
  cell viability: 0.858
TOV-21G
  cell viability: 1.04

## O=C1Nc2ccc(I)cc2/C1=C\c1cc(Br)c(O)c(Br)c1 [RAF1 kinase inhibitor I]
ES2
  cell viability: 1.1
TOV-21G
  cell viability: 1.03

## COc1cccc2c1C(=O)c1c(O)c3c(c(O)c1C2=O)C[C@@](O)(C(C)=O)C[C@@H]3O[C@H]1C[C@H](N)[C@H](O)[C@H](C)O1 [Daunorubicin, HCl]
ES2
  cell viability: 0.435
TOV-21G
  cell viability: 0.527

## O=C1C(SCCO)=C(SCCO)C(=O)c2ccccc21
ES2
  cell viability: 0.962
TOV-21G
  cell viability: 0.861

## OC[C@H]1NC[C@H](O)[C@@H](O)[C@@H]1O [Deoxynojirimycin]
ES2
  cell viability: 1.02
TOV-21G
  cell viability: 1.19

## N#CC[C@H](C1CCCC1)n1cc(-c2ncnc3[nH]ccc23)cn1 [Ruxolitinib]
ES2
  cell viability: 0.979
TOV-21G
  cell viability: 0.776

## CC#C[C@]1(O)CC[C@H]2[C@@H]3CCC4=CC(=O)CCC4=C3[C@@H](c3ccc(N(C)C)cc3)C[C@@]21C [Mifepristone]
ES2
  cell viability: 1.04
TOV-21G
  cell viability: 0.846

## NC(=O)NO [Hydroxyurea]
ES2
  cell viability: 1.21
TOV-21G
  cell viability: 0.811

## CCOC(=O)C1=C(C)NC(=S)NC1c1cccc(O)c1 (centres undefined) [Monastrol]
ES2
  cell viability: 0.884
TOV-21G
  cell viability: 0.853

## COc1nccc(-c2c(-c3ccc(F)cc3)ncn2C2CCC(O)CC2)n1 (centres undefined)
ES2
  cell viability: 1.14
TOV-21G
  cell viability: 1.06

## CC(=O)O[C@H]1C(=O)[C@@]2(C)[C@H]([C@H](OC(=O)c3ccccc3)[C@]3(O)C[C@H](OC(=O)[C@H](O)[C@@H](NC(=O)c4ccccc4)c4ccccc4)C(C)=C1C3(C)C)[C@]1(OC(C)=O)CO[C@@H]1C[C@@H]2O [Paclitaxel]
ES2
  cell viability: 0.467
TOV-21G
  cell viability: 1.25

## O=C1Cc2c([nH]c3ccc(Br)cc23)-c2ccccc2N1 [Kenpaullone]
ES2
  cell viability: 0.701 ± 0.11
TOV-21G
  cell viability: 0.468 ± 0.048

## COc1cc(Nc2ncc3c(n2)-c2ccc(Cl)cc2C(c2c(F)cccc2OC)=NC3)ccc1C(=O)O
ES2
  cell viability: 0.769
TOV-21G
  cell viability: 0.619

## COc1cc2ncnc(Nc3cccc(Cl)c3)c2cc1OC
ES2
  cell viability: 1.04 ± 0.12
TOV-21G
  cell viability: 0.839 ± 0.24

## COc1cc2ncc(-c3ccccc3)nc2cc1OC
ES2
  cell viability: 0.862 ± 0.058
TOV-21G
  cell viability: 0.955 ± 0.13

## CCCCCCCCCCC[C@@H](C[C@@H]1OC(=O)[C@H]1CCCCCC)OC(=O)[C@H](CC(C)C)NC=O [orlistat]
ES2
  cell viability: 1.08
TOV-21G
  cell viability: 1.14

## O=C(Nc1cccc2cccnc12)c1ccc(N2C(=O)[C@@H]3[C@H](C2=O)[C@@H]2C=C[C@H]3C2)cc1 [IWR-1-endo]
ES2
  cell viability: 0.998
TOV-21G
  cell viability: 0.582
